The list is not random: actives were taken first. Their share in the collection is about 6.6%.
KB-V1 cytotox – KB-V1 MDR subline cytotoxicity | KB-V1 MDR cells viability, CellTiter-Glo, 72 h | Potency, µM (highest dose often 46.1 µM), usual class: cytotoxic | 3.4% of 400,000 active; note: nearly all actives have a fitted effect of over 60% in size
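Following 72 h at 37 degrees C with compound, KB-V1 cell viability was read by CellTiter-Glo luminescence, medium being phenol-red-free DMEM plus 10% FBS; concentration-response parameters came from normalized, curve-fitted qHTS data.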
HepG2 viability – HepG2 cytotoxicity, counter-screen for TGF-b inhibitors; 0.76% of 410,000 active; HepG2 CAGA-GFP viability, ATP luminescence, 18 h; Potency, µM (highest dose often 46.1 µM), most hits filed as cytotoxic
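CellTiter-Glo luminescence gave cytotoxicity after 18 hours at 37 degrees C. The cells were HepG2 CAGA-GFP in 1% FBS DMEM, stimulated with 500 pg/mL TGF-beta after compound addition. %Activity was normalised to no-cell wells (complete cell-killing) and DMSO (no toxicity), and curves were fitted and classified.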
HT1080-NT tox – kills 2HG-producing HT-1080-NT fibrosarcoma cells | HT-1080-NT fibrosarcoma viability, CellTiter-Glo ATP luminescence, 48 h | Potency, µM (titrated, usually from 46.1 µM), most hits filed as cytotoxic | 1.6% of 360,000 active;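 note: NT is the 2HG producing partner of a matched IDH1 knockdown line; nearly all actives have a fitted effect of over 55% in size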
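Fibrosarcoma NT cells, 750 per well in 5% FBS RPMI, were exposed to compound for 48 hours. Viability: CellTiter-Glo luminescence.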
HT1080 IDH1KD tx – toxicity to HT-1080 IDH1 knockdown cells (counter line) | AID 686971 | HT-1080 IDH1 knockdown viability, ATP luminescence, 48 h | 2% of 360,000 active | Potency, µM (top dose mostly 46.1 µM), hits mostly cytotoxic
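After a 2 h attachment period, IDH1KD HT-1080 cells took pin-transferred compound for 48 h at 37 °C; ATP-based luminescence after 10 min room-temperature reagent incubation reported viability.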
KB-3-1 tox – kills parental KB-3-1 adenocarcinoma cells. KB-3-1 viability, CellTiter-Glo ATP luminescence, 72 h. AID 1347075. Potency, µM (series often up to 46.1 µM), most hits filed as cytotoxic. 1.4% of 400,000 active; note: nearly all actives have a fitted effect of over 60% in size
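Viability of parental KB-3-1 cells, measured by CellTiter-Glo luminescence, followed a 72 h incubation at 37 °C with pinned compounds in phenol-red-free DMEM containing 10% FBS.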
TGFb inhibitor – blocks TGF-b signaling. HepG2 CAGA-GFP TGF-b/SMAD3 reporter, GFP fluorescence, 18 h; TGF-beta stimulated, 500 pg/mL final. 1.2% of 410,000 active. Potency, µM (titrated, usually from 46.1 µM), usual class: inhibitors. AID 588855; note: nearly all actives have a fitted effect of over 65% in size
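HEPG2 CAGA-GFP cells (1000/well, DMEM with 1% FBS) were pre-incubated 2 h at 37 degrees C, given compound by pin tool, then stimulated with TGF-beta at 500 pg/mL final for 18 h before per-cell GFP fluorescence imaging.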
Hits are given with their value; - = inactive; ? = inconclusive; . = not tested or not shown; [ ] = remark or other dose. Calls come from the whole dose curve; as a rule, active = well fitted curve in the direction sought with a large enough effect; inconclusive = small, poorly fitted or top-dose-only effect, or another doubt; inactive = no such curve, though single readings can be large; an effect the other way counts as inactive or inconclusive.

SMILES	KB-V1 cytotox	HepG2 viability	HT1080-NT tox	HT1080 IDH1KD tx	KB-3-1 tox	TGFb inhibitor
CCCn1c(NCc2ccco2)nc2c1c(=O)n(C)c(=O)n2C	14.6µM	-	-	-[9.24 µM]	?	?
O=c1[nH]c(/C=C/c2ccc(Br)cc2)nc2ccccc12	-	-	-	-	-	-
COC(=O)[C@]12CCCCC=C1N(Cc1cccc3ccccc13)C(=O)[C@H](CC(=O)NCCc1ccccc1OC)C2	?	.	?	-	?	.
COCC(C)NC(=O)c1noc2c1CCc1cc(OC)ccc1-2 (stereo not given)	16.4µM	-	-	-	-	-
CCOC(=O)c1coc(C(=O)OCC)c1C(=O)OCC	-	-	-	-	-	-
Cc1ccc(-c2nc3c(C)cc(Br)cn3c2Cc2ccsc2)cc1	-	-	?	16.4µM	?	?
Cc1ccc2nc(-c3ccc(NC(=O)C4CCCO4)cc3)[nH]c2c1 (stereo not given)	9.2µM	-	-	-	-	-
Cc1ccc2c(CC(=O)Nc3cc(C(F)(F)F)ccc3Cl)coc2c1C	-	-	.	.	-	?
Cc1ccc(OCc2nc(-c3ccc(C(=O)NCCc4ccc(S(N)(=O)=O)cc4)cc3)oc2C)cc1	-	-	.	.	-	-
COc1ccc(OC)c(NC(=O)Nc2cccc(OCc3cc(=O)n4cc(C)ccc4n3)c2)c1	-	-	.	.	-	?
O=C(CN1CCc2ccccc2C1)Nc1cc(S(=O)(=O)N2CCOCC2)ccc1N1CCCC1	4.1µM	-	-	-	-	-
O=C(Nc1ccccc1Br)C1CC(=O)N(c2ccc3c4c(cccc24)CC3)C1 (stereo not given)	?	-	?	?	4.61µM	-
CC1CCCN(c2sc(S(C)(=O)=O)nc2S(=O)(=O)c2ccc(Cl)cc2)C1 (stereo not given)	?	-	-	-	-	-
Cc1cccc(O)c1C	-	-	-	?	-	-
O=C(N/N=C\C=C\c1ccc([N+](=O)[O-])o1)c1cccs1	-	-	?	13µM	-	?
O=C(CS(=O)(=O)Cc1ccccc1)Nc1nc2c(s1)CCCC2	-	-	-	-	-	?
Cc1nnc(N/N=C\c2ccc(-c3cccc(C(=O)O)c3)o2)n1N	-	7.1µM	-	?	-	10µM
Cc1cccc(NC(=O)CSc2ccc(-c3sc(-c4ccccc4)nc3C)nn2)c1C	-	-	.	.	-	-
COc1ccc(C(=O)Cn2c(C)nc([N+](=O)[O-])c2Br)cc1	-	-	?	?	?	?
COc1cc(C(=O)Nc2ccc3nc(SCc4ccccc4)sc3c2)cc(OC)c1OC	-	-	.	.	-	-
Cn1c(=O)[nH]c(=O)c2c1nc(CN1CCN(c3cccc(Cl)c3)CC1)n2CCCc1ccccc1	-	-	-	-	-	?
CCOC(=O)c1[nH]c2ccccc2c1NC(=O)c1ccc(OC(C)C)cc1	-	-	.	.	-	?
CC(=O)NC1=C(Nc2ccc(N(C)C)cc2)C(=O)c2ccccc2C1=O	-	-	?	13µM	-	-
O=c1c2ccccc2nc(SCc2ccc([N+](=O)[O-])cc2)n1CCCO	2.9µM	-	?	?	-	-
O=C(CI)Nc1cccc2cccnc12	.	-	.	.	.	-
SMILES	KB-V1 cytotox	HepG2 viability	HT1080-NT tox	HT1080 IDH1KD tx	KB-3-1 tox	TGFb inhibitor
CN1CCc2nc(SCc3ccc(C(C)(C)C)cc3)c(C#N)cc2C1	?	-	?	11.2µM	-	-
CSCCC(c1nnnn1C1CCCCC1)N1CCN(C/C=C/c2ccccc2)CC1 (stereo not given)	?	-	?	?	-	?
CC(=O)c1cccc(-c2ccnc3c2CC(C(=O)NCCC(F)(F)F)O3)c1 (stereo not given)	?	-	?	21µM	7.3µM	-
COc1ccc(-c2nc(CS(=O)(=O)CC(=O)NCCc3cc(OC)ccc3OC)c(C)o2)cc1	8.2µM	-	-	-	-	-
O=C(CCS(=O)(=O)c1ccc(F)cc1)Nc1ccc(N2CCN(Cc3ccccc3)CC2)cc1	18µM	-	-	-	-	-
COc1ccccc1/C=C/C=N/n1c(C)nnc1C	-	0.89µM	-	-	-	-
O=[N+]([O-])c1ccc(/C=N/NC(=S)Nc2ccc(Cl)cc2Cl)s1	?	-	?	?	?	?
COC(=O)[C@]12CCCCC=C1N(CCC1=CCCCC1)C(=O)[C@H](CC(=O)NCc1cccc3ccccc13)C2	-	.	?	16.4µM	-	.
COc1ccc(Cl)c(Cn2c(NCCN)nc3c2c(=O)n(C)c(=O)n3C)c1	-	-	.	.	-	-
CSc1ccccc1C(=O)NCCSc1ccccc1	18.4µM	-	-	-	-	-
COc1ccc(N2CCN(C3CC(=O)N(Cc4ccccc4)C3=O)CC2)cc1 (stereo not given)	-	-	-	-	-	-
CC(=O)C1=CCC(c2ccc(Cl)cc2)N(S(=O)(=O)c2ccccc2C)C1 (stereo not given)	?	-	?	16µM	-	?
CC(C)CN=c1cc(-c2ccccc2)oc2ccc(Cl)cc12	?	-	?	?	?	?
COCc1cc(=O)[nH]c(Nc2nc(C)c3ccccc3n2)n1	20.6µM	-	?	?	?	-
CCCCNC(=O)C(CC)Sc1nc2ccccc2c(=O)n1Cc1ccco1 (stereo not given)	-	-	.	.	-	?
Cc1cccc(NC(=O)c2c(C)oc3ncn(CC(C)C)c(=O)c23)n1	-	-	.	.	-	-
Oc1ccc(N2CCN(C(=S)NCCc3ccccc3)CC2)cc1	-	-	?	3.66µM	?	-
CC1C(=O)N(Cc2cn(CC3CCCCC3)nn2)CCS(=O)(=O)N1Cc1ccc(-c2ccc(Cl)c(Cl)c2)cc1 (stereo not given)	-	-	?	-	-	?
COc1ccc(S(=O)(=O)N(C)C)cc1NC(=O)CN1CCN(C(=O)C2CC2)CC1	-	-	-	-	?	-
Cc1ccc(C)c(NC(=O)Nc2csc3c2CCCC3)c1	-	-	.	.	-	-
COC(=O)c1[nH]c2ccc(F)cc2c1NS(=O)(=O)c1ccc(F)c(C)c1	16µM	-	-	-	?	?
O=C(Oc1ccc(Cl)c2cccnc12)N1CCCCC1	-	-	-	-	-	-
Cc1ccc(C(c2nnnn2C2CCCCC2)N(C)C2CCCCC2)cc1 (stereo not given)	-	-	-	-	-	-
Cc1ccc(CN2CCC(CNC(=O)c3cc4ccc5cccnc5c4[nH]3)CC2)cc1	-	13µM	.	.	?	?
